For this experiment, the target named is Pro-neuregulin-1, membrane-bound isoform (Homo sapiens) (UniProt Q02297). Nature of the experiment: small molecules binding neuregulin-1 protein – biochemical, small-molecule microarray, fluorescence 635/667, psychiatric disease protein project, primary screen (AID 1075).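 Note: score combines 667 nm spot fluorescence with signal to noise.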 To be noted: NRG1 binding, 635 nm fluorescence, higher = more signal.
Chain of Pro-neuregulin-1, membrane-bound isoform (Homo sapiens) (Q02297 whole entry, looked up, canonical isoform): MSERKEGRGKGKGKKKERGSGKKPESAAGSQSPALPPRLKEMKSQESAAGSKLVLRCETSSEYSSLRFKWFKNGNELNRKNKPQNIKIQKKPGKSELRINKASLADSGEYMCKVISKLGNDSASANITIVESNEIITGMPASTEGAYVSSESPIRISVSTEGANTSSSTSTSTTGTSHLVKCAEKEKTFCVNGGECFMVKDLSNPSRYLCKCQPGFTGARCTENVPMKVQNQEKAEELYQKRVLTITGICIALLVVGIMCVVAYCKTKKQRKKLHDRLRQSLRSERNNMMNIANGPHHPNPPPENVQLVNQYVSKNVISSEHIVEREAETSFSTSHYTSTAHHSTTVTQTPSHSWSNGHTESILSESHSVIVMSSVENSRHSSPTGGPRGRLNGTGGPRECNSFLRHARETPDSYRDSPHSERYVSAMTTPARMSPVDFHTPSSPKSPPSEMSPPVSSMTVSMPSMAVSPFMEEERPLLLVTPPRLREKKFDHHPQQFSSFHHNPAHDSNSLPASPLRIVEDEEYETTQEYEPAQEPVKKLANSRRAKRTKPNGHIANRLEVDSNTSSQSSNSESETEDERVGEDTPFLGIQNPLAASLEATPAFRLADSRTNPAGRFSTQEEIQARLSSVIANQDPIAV
Compound `CN1C(=O)C2C=CC(C(O)c3cc(C(F)(F)F)cc(C(F)(F)F)c3)N(N3CCCCC3)C2C1=O` (stereo not given) returned a composite z-score of 0.416. `CC(C)[C@@H](CO)NC(=O)[C@H]1[C@@H](c2ccccc2)N(c2ccccc2)O[C@@H]1C` showed a composite z-score of -0.0453. Under `COc1cc2c(cc1O)C(C1CC1)N(Cc1cc3c(cc1Br)OCO3)CC2` (stereo not given) stands 0.502; under `C=CCNC(=O)[C@H]1[C@@H]2C(=O)O[C@@H](c3ccccc3)[C@@H](c3ccccc3)N2[C@@H](c2ccccc2OCCO)[C@]12C(=O)Nc1ccc(C#CC3=CCCCC3)cc12`, 0.666; under `O=C1C2C=CC(C(O)c3ccc(F)cc3)N(Nc3ccccc3F)C2C(=O)N1c1ccccc1` (stereo not given), 1.99. As to `COc1cc(OC)c(C(O)C2C=CC3C(=O)NC(=O)C3N2Nc2ccc(Cl)cc2Cl)cc1Br` (stereo not given), the composite z-score is 1.9. Under `COc1cc2c(cc1O)C=[N+](Cc1cccc(OC(F)(F)F)c1)CC2` stands 0.529; under `COc1ccc([Si](C)(C)[C@H]2[C@H](CC(=O)N3Cc4ccccc4C[C@H]3CO)O[C@@]3(C(=O)N(Cc4ccc(N5CCC5=O)cc4)c4ccccc43)[C@@H]2C)cc1`, 1.08.

`Cc1ccc(S[C@]2(C(=O)NCCN3CCOCC3)CC(=O)N(Cc3ccccc3)[C@@H]2c2ccc(CO)cc2I)cc1` had a composite z-score of 0.742. The compound `COCCOC(=O)N1C(=O)[C@@]2(c3cc(C#Cc4ccc(OC)cc4)ccc31)[C@H](C(N)=O)[C@H]1C(=O)O[C@H](c3ccccc3)[C@H](c3ccccc3)N1[C@@H]2c1ccccc1OCCO` gave a composite z-score of 1.64. Turning to `[N-]=[N+]=NCc1ccccc1C[C@]1(C(=O)NCC(O)CO)N=C(c2ccc(OCCCO)cc2)O[C@H]1c1ccccc1` (stereo not given in full), the composite z-score came out at 0.958.

Compound `C#CCN(Cc1ccccc1Br)C(/C=C/c1ccccc1)CO` (stereo not given) came in with a composite z-score of -0.17. Consider `C#CCN(CC=C(C)C)[C@H](CO)c1ccccc1`, for which the composite z-score is -0.223.

Take `COc1ccc([Si](C)(C)[C@H]2[C@H](CCO)O[C@@]3(C(=O)N(Cc4ccc(N5C(=O)COc6ccccc65)cc4)c4ccccc43)[C@@H]2C)cc1`: the composite z-score came out at 0.774. The value for `CO[C@H]1O[C@H](CO)[C@@H](OC(=O)Nc2ccc(Br)cc2)[C@H](OC(=O)c2cc3ccccc3[nH]2)[C@H]1OC(=O)c1cc2ccccc2[nH]1` was 0.844; that for `CN1C(=O)C2C=CC(C(O)c3ccccc3)N(Nc3ccccc3)C2C1=O` (stereo not given) was 0.151. `COC(=O)[C@@]1(Cc2ccc(F)cc2)[C@H]2c3cc(C(=O)N4CCCC4)n(Cc4ccc(C)o4)c3C[C@H]2CN1C(=O)c1ccccc1` returned a composite z-score of 0.714.

In turn, `CCCCC(=C=CC[C@@H](O)c1ccccc1OCCO)CCO` came in with a composite z-score of 0.991. In the case of `CC(=O)N1Cc2ccccc2C[C@@]2(COC(c3ccc(OCCCO)cc3)=N2)C1=O`, the composite z-score turned out to be 1.4. `C[C@]1(C(=O)NC2CC2)c2ccccc2C(=O)N(Cc2cc(C(F)(F)F)cc(C(F)(F)F)c2)[C@H]1c1ccc(CO)cc1` returned a composite z-score of 0.354. As to `CCCC[C@@H]1C[C@H]1[C@@H](NC(=O)c1ccco1)c1ccc(C(=O)OC)cc1`, the composite z-score came out at 0.0609. For `C[C@@]1([C@@H](NC(=O)c2ccccc2)c2ccc(-c3ccccc3)cc2)C[C@H]1C1CCCCC1`, the composite z-score was -0.0156. `COCCOC(=O)N1C(=O)[C@@]2(c3cc(C#CC4=CCCCC4)ccc31)[C@H](c1ccc(O)cc1)N1[C@H](c3ccccc3)[C@H](c3ccccc3)OC(=O)[C@H]1[C@@H]2C(N)=O` displayed a composite z-score of 0.324. The value for `O=C1C2C=CC(C(O)C(c3ccccc3)c3ccccc3)N(n3cnnc3)C2C(=O)N1Cc1ccccc1` (stereo not given) was 0.429; that for `CN(C)CCCC[C@@H]1NC(=O)[C@H]2C[C@@H](C(=O)NCCCCCNC(=O)CS)[C@@H](c3cccc(OCCO)c3)N2C1=O` was 0.727. Under `O=C(O)[C@@]1(CCS(=O)(=O)c2ccccc2)COC(c2ccc(OCCCO)cc2)=N1` stands 0.964; under `[N-]=[N+]=NCc1ccccc1[C@@H]1OC(c2ccc(OCCCO)cc2)=N[C@]1(Cc1ccccc1N=[N+]=[N-])C(=O)N1CCOCC1`, 1.77; under `CC(C)N1C(=O)[C@@]2(Cc3ccccc31)c1ccccc1C(=O)N(C1CCCCC1)[C@H]2c1ccc(CO)cc1`, 0.452. The compound `CCOC(=O)[C@H]1C/C=C/C[C@H](C(=O)OCC)C(=O)O[C@H]2[C@@H](OC)O[C@H](CO)[C@@H](OC(=O)Nc3ccc(C#N)cc3)[C@@H]2OC1=O` gave a composite z-score of 1.39. On to `COc1ccc(C(O)C2C=CC3C(=O)N(c4ccccc4)C(=O)C3N2Nc2ccccc2F)cc1OCc1ccccc1` (stereo not given), for which the composite z-score amounted to 1.17. Turning to `CN(C)C(=O)[C@]1(Cc2ccccc2CN=[N+]=[N-])N=C(c2ccc(OCCCO)cc2)O[C@@H]1c1ccccc1CN=[N+]=[N-]`, the composite z-score was 0.559. Under `O=C1NCC(=O)N2[C@@H]1C[C@@H](C(=O)O)[C@H]2c1cccc(OCCO)c1` stands 2.97; under `COCCOC(=O)N1C(=O)[C@@]2(c3cc(C#CC4(O)CCCCCC4)ccc31)[C@H](c1ccc(O)cc1)N1[C@H](c3ccccc3)[C@H](c3ccccc3)OC(=O)[C@H]1[C@@H]2C(=O)Nc1nc2ccccc2s1`, 1.15. In turn, `COCCOC(=O)N1C(=O)[C@@]2(c3cc(C#CCNC(N)=O)ccc31)[C@H](C(=O)NC[C@H](O)c1ccccc1)[C@H]1C(=O)O[C@H](c3ccccc3)[C@H](c3ccccc3)N1[C@@H]2c1ccccc1OCCO` showed a composite z-score of 0.891.

As to `O=C(NCc1ccccc1)[C@@]1(CCS(=O)(=O)c2ccccc2)N=C(c2ccc(OCCCO)cc2)O[C@H]1c1ccccc1`, the composite z-score was found to be 1.82.

For the origin of these results see PubChem BioAssay.
